Data as given in ChEMBL document CHEMBL3988442, “University of Dundee, Small-Polar-MMV Screening Library” (2021).
Screen size: about 85,000 compounds; about 440 (0.52%) showed an effect of 50% or more. The entries come from a sample that favours strong results as a whole.

Assay: In vitro enzyme assay to detect hydrolysis of chlorophenol red-beta-D-[…] directly proportional to the number of Toxoplasma stably expressing beta-galactosidase
Format: functional, organism-based, Toxoplasma gondii
Design: scale not given: in the data most compounds retested in dose-response had high values

Row | SMILES | Percent Effect (10 µM) | Percent Effect (50 µM)
1 | O=C(CCNC(=O)c1ccoc1)NCc1ccccc1F | -6.438% | 
2 | CC1COCCN1CCNS(C)(=O)=O (stereo not drawn) |  | -4.94%
3 | Cc1cscc1C(=O)NCCc1cncn1C |  | -7.221%
4 | O=C(Cn1cc(Br)cn1)N1N=CCC1(O)C(F)(F)F (stereo not drawn) |  | -25.92%
5 | COc1cc(Cl)ccc1CN |  | 12.35%
6 | CCn1cc(CN(C)S(=O)(=O)c2ccc(C)c(C)c2)cn1 | 6.128% | 
7 | CCc1n[nH]c(NC(=O)c2cc(C(C)=O)cs2)n1 |  | -2.258%
8 | CCC(CNC(=O)Nc1cc(C)nn1C)N1CCCC1 (stereo not drawn) |  | -4.617%
9 | CC(C)c1nc2c(n1C)CCN(Cc1cccc(C(N)=O)c1)C2 | -1.993% | 
10 | CC(C)OCCOCC(O)CN(C)Cc1cccnc1 (stereo not drawn) |  | -1.887%
11 | CCn1c(SCC(N)=O)nnc1-c1cccnc1 |  | -5.033%
12 | CNCc1ccc(OCc2ccc3c(c2)OCCO3)cc1.Cl | 14.53% | 
13 | OCCN(CCO)Cc1ccc(Br)c2cccnc12 | 9.5% | 
14 | COc1ccc(CC(C)(C#N)NC(C)=O)cc1OC (stereo not drawn) |  | 14.61%
15 | Cc1cc(C(=O)NCCc2noc(C3CC3)n2)[nH]n1 |  | 12.77%
16 | Cc1c(S(=O)(=O)Nc2cccc(F)c2)cnn1C |  | -8.725%
17 | CCCc1nc(Nc2cccc(C(N)=O)c2)c2c(n1)c(C)nn2CC | 20.54% | 
18 | N#CC1CCCN(C(=O)c2cnc3ccccc3c2)C1 (stereo not drawn) |  | -3.341%
19 | O=C(NCc1nccs1)c1csc(NC2CC2)n1 |  | 6.462%
20 | CC1(C)CN(c2ccnc3ccccc23)CC[S+]1[O-] (stereo not drawn) |  | 6.751%
21 | CCN1C(=O)C[C@H](CN)[C@H]1c1ccncc1 |  | 4.591%

Row | SMILES | Percent Effect (10 µM) | Percent Effect (50 µM)
22 | O=C(NC1CC1)C1CCCN1c1ccc2nnnn2n1 (stereo not drawn) |  | 14.68%
23 | Cn1ncc2c(N3CCS(=O)(=O)CC3)nc(-c3cccnc3)nc21 | 6.498% | 
24 | CC(CNC(=O)Nc1cn[nH]c1)N(C)C (stereo not drawn) |  | -3.915%
25 | CCSc1cc(CN)ccn1 |  | -10.09%
26 | COc1ccc(CC#N)cc1S(C)(=O)=O |  | 54.15%
27 | CCN1CCCC1CNC(=O)c1cccc(OC)c1 (stereo not drawn) |  | 4.98%
28 | COc1ccccc1-c1ccccc1CC1(C(=O)O)CCNCC1 | 8.204% | 
29 | CCC(N)c1ccccc1OCC(=O)N(C)C (stereo not drawn) |  | -2.206%
30 | CCn1c(NCC2CCCO2)nc2c(C)nn(C)c2c1=O (stereo not drawn) | 22.67% | 
31 | CCC(N)(CC)CNS(=O)(=O)c1ccc2c(c1)CCO2 |  | -2.355%
32 | Clc1ccccc1-c1cc(CNc2ncnc3c2CCNCC3)no1 | 22.17% | 
33 | COc1c(CNC2(c3noc(C)n3)CCC2)c(C(C)C)nn1C.Cl | 11.38% | 
34 | NCc1ccncc1OCC(F)(F)F |  | 19.9%
35 | C1CC(C2CNC2)CCO1 |  | 67.45%
36 | CC[C@H](C)[C@H](N)C(=O)NCCc1noc(CO)n1 |  | 11.28%
37 | CCc1ccccc1OCC(=O)N1CCOCC1c1ncon1 (stereo not drawn) | 7.498% | 
38 | Cc1cc(NC(=O)COc2ccc3c(c2)OCO3)no1 |  | 15.18%
39 | O=C(NCCC1=CCCCC1)c1cc(-c2ccc(O)cc2)n[nH]1 | 74.79% | 
40 | COCCCNc1cc(C)nn2cnnc12 | 36.97% | 
41 | CNC(=O)NCc1cccnc1OC1CCCC1 |  | 56.84%
42 | COc1cc(Br)cnc1C#N |  | -14.47%

Row | SMILES | Percent Effect (10 µM) | Percent Effect (50 µM)
43 | O=C(NCCc1cccs1)c1cc[nH]n1 |  | 7.034%
44 | O=C(CN1CCN(C(=O)c2ccco2)CC1)NC1CC1 |  | 54.85%
45 | Cc1cccc(CNC(=O)C2CCCCC(=O)N2)c1 (stereo not drawn) |  | -7.628%
46 | C=C(C)CNC(C(=O)N1CCOCC1)C(C)C (stereo not drawn) |  | -2.491%
47 | N[C@@H]1CCO[C@H]1c1ccnn1-c1ccccc1 |  | -18.85%
48 | Cc1nn(C)c2c(N3CCC(C)CC3)nc(C3CC3)nc12 | 6.306% | 
49 | CNC(=O)CS(=O)(=O)Cc1cc(=O)n(C)c(=O)n1C |  | 9.101%
50 | CCS(=O)(=O)NCCCN(C)C1CCSC1 (stereo not drawn) |  | -2.223%
51 | Cn1cc(N2CC3(CCN(Cc4nccs4)CC3)OCC2=O)cn1.O=C(O)C(F)(F)F | 66.73% | 
52 | CNC(=O)C1(N(C)CCc2ccccc2)Cc2ccccc2C1 | 52.85% | 
53 | CCNC(=O)[C@@H]1C[C@H](N)CN1c1cc(C(F)(F)F)nc(N2CCCC2)n1 | 3.581% | 
54 | CC(C)N(C)S(=O)(=O)NCCCN(C)c1ccccc1 |  | 0.05674%
55 | CCN1CCCC1CNS(=O)(=O)CCCC#N (stereo not drawn) |  | -20.61%
56 | CCC(C)NC(=O)c1cnn(-c2ccccc2)c1 (stereo not drawn) |  | -7.328%
57 | CN(C)S(=O)(=O)c1ccc(-c2nc(C#N)c(NC3CCCCC3)o2)o1 | 3.806% | 
58 | CCNc1ncc2c(n1)CN(c1ccc(C)c(C)c1)C2=O | 51.11% | 
59 | CC1CCN(c2ncc3c(n2)CN(c2ccc(F)cc2)C3=O)CC1 | 19.77% | 
60 | CC(C)(C)c1nccc(C2(c3ccccc3Cl)CCNCC2)n1 | 94.8% | 
61 | Cn1nccc1CCC(=O)NCC[C@@H]1CCCN1 |  | 2.008%
62 | CN1CCc2nc(NC(=O)c3cncc(Br)c3)sc2C1 |  | -4.285%
63 | c1cnc(-c2nn3c(CN4CCCCCC4)nnc3s2)cn1 | 65.52% | 

Row | SMILES | Percent Effect (10 µM) | Percent Effect (50 µM)
64 | O=C(NCCN1CCCC1)Nc1cccc2cn[nH]c12 |  | -2.677%
65 | CCOc1ccc2ccccc2c1CNCC1CCNCC1.Cl.Cl | 68.87% | 
66 | CN(Cc1ccccn1)Cc1csnn1 |  | 13.21%
67 | O=C(c1ccc2c(c1)OCCCO2)N1CCCC(n2cccn2)C1 (stereo not drawn) | 55.61% | 
68 | CSCc1cccc(C(=O)N2CCN(CC(C)O)CC2)c1 (stereo not drawn) | -0.6353% | 
69 | CNC(=O)NC(=O)CCN1CCCC(C)C1 (stereo not drawn) |  | 60.28%
70 | O=C(c1ccc(COc2ccccc2Cl)o1)N1N=CCC1(O)C(F)(F)F (stereo not drawn) | 45.92% | 
71 | CC(C)n1cccc1C(=O)NCCc1cncn1C |  | 7.567%
72 | Cc1nn(C)c2c(=O)n(C)c(NCC3CCCO3)nc12 (stereo not drawn) | 10.39% | 
73 | CO[C@H]1[C@@H]2CC[C@H]1CN(c1nc(C)nc3ccsc13)C2 | 70.73% | 
74 | COc1ccc(C2CCCN2c2cnccn2)c(OC)c1 (stereo not drawn) | -3.299% | 
75 | OCc1nnc2n1N=C(c1ccc(Cl)cc1)CS2 |  | -7.844%
76 | COc1c(C(=O)NCC(C)C)nnn1Cc1ccccc1 | 74.28% | 
77 | CCCc1nc(N2CCCCCC2)c2c(n1)c(C)nn2CC | 14.57% | 
78 | C1CC(OC2CCOC2)CCN1 (stereo not drawn) |  | 3.071%
79 | CCCS(=O)(=O)N1CCC(CC(=O)NC)CC1 |  | -1.732%
80 | CN(C)c1ncc2c(n1)CCCC2NC(=O)C1CC1 (stereo not drawn) | 7.926% | 
81 | COCCCNC(=O)CN(C)c1ccccc1F |  | 2.537%
82 | Cn1cccc1C(=O)N1C[C@@H](OCc2ccncc2)[C@@H]2OCCC[C@@H]21.O=C(O)C(F)(F)F | 96.07% | 
83 | CS(=O)(=O)N1CCN(C(=O)c2cnn3c2OCCC3)CC1 | -9.448% | 
